Only some compounds are listed: those with a hit (about 19% of all), similar ones and a draw of the others.
SARS PLpro yeast: SARS-CoV PLP inhibition in yeast. S. cerevisiae expressing SARS-CoV PLpro, growth rescue. Potency, µM (doses to about 32.9 µM), most hits filed as activators. hit rate 0.19% among 330,000. AID 485353; calls by dose curve; further: nearly all actives have a fitted effect of over 55% in size
Pf growth 48h: inhibits P. falciparum growth in the first generation, 48 h. hit rate 5.9% among 310,000. P. falciparum luciferase growth in erythrocytes, 48 h. AID 504832. Potency, µM (doses to about 28.7 µM), actives largely listed as inhibitors
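Luciferase-expressing P. falciparum in infected erythrocytes (2% hematocrit, 0.1% parasitemia final) in RPMI 1640/0.5% Albumax were exposed to compound for 48 hours at 37 C, 5% CO2; growth read as luminescence.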
Shiga inhibitor: inhibitors of Shiga toxin in Vero cells; Vero cells, Shiga toxin protein synthesis inhibition reporter; inhibition, % at 38.7 µM; hit rate 9.2% among 290,000; in the data active means inhibition mostly above about 28%, no sharp cut-off; inactive means mostly below about 43%
CHX counter: counter-screen for Shiga toxin inhibitors: cycloheximide protein synthesis inhibition; AID 2314; cell reporter, cycloheximide protein synthesis inhibition counterscreen; hit rate 12% among 300,000; max response, %; in the data active means max response mostly above about 13%, no sharp cut-off; inactive means mostly below about 14%; further: read at 38.3 µM for the half of the compounds with a filed dose
Pf growth 96h: inhibits malaria parasite growth, 96 h; P. falciparum luciferase reporter growth, 96 h; Potency, µM (highest dose often 28.7 µM), usual class: inhibitors; hit rate 6.9% among 320,000; AID 504834
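Compounds incubated with erythrocytes infected by luciferase-expressing P. falciparum (2% hematocrit, 0.05% parasitemia final) for 96 hours, 37 C in 5% CO2. Growth inhibition scored as decreased luciferase luminescence.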
AMA1 RON2 block: disrupts binding of P. falciparum AMA1 to RON2; AlphaScreen AMA1-biotinylated RON2 peptide binding; Potency, µM (titrated, usually from 58.2 µM), actives largely listed as inhibitors; hit rate 0.2% among 360,000; AID 720542; further: nearly all actives have a fitted effect of over 45% in size
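AMA1 (3D7) with his tag at 25 nM final met compounds first, then biotinylated RON2 peptide at 25 nM; detection used donor plus acceptor beads, 10 µg/mL apiece, read by AlphaScreen after 30 min at room temperature.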
Of the large screens only hits and unclear results are named; the others gave an inactive call; ! = a repeat was not active. Unless noted, the call rests on the fitted dose curve; in most records, active means well fitted curve in the direction sought with a large enough effect; inconclusive means small, poorly fitted or top-dose-only effect, or another doubt; inactive means no such curve, though single readings can be large; an effect the other way counts as inactive or inconclusive.

Cc1nc2cc(NCc3ccc(Cl)cc3)ccc2n1C	Shiga inhibitor 71, CHX counter 30
COc1cccc(NC(=O)CN(C)C(=O)c2cc(-c3ccccc3)nc3ccc(C)cc23)c1	none (no result: SARS PLpro yeast, Pf growth 48h, Shiga inhibitor, CHX counter, Pf growth 96h)
COCCn1cnc2c1c(=O)n(CC(=O)NC(=O)NC(C)(C)C)c(=O)n2Cc1ccccc1	Pf growth 48h inconclusive, Pf growth 96h 0.262µM
CN1/C(=C\C(=O)CSc2nnc(NCc3ccccc3)s2)C(C)(C)c2ccccc21	Pf growth 48h 7.4µM, Pf growth 96h 6.6µM
Cc1nonc1C1CCCN1C(=O)c1cc(COc2ccc(F)cc2Cl)on1 (centres undefined)	CHX counter 29.1, Pf growth 96h inconclusive
O=C(Nc1nc2ccccc2[nH]1)c1ccc(Cl)cc1	none
CCOc1ccccc1C=NNC(=O)C1CC1	none (no result: SARS PLpro yeast, Pf growth 48h, Shiga inhibitor, CHX counter, Pf growth 96h)
COc1cccc(CNCCc2cccc(F)c2)c1OC	Pf growth 96h 4.15µM (no result: Shiga inhibitor)
O=C(CCCn1c(=O)[nH]c2ccccc2c1=O)Nc1ccc(F)cc1	none
CC[C@@]12CCCN3CCc4c(n(c5ccccc45)[C@](O)(C(=O)OC)C1)C32 (some centres undefined)	Pf growth 96h inconclusive (no result: SARS PLpro yeast, Shiga inhibitor, CHX counter, AMA1 RON2 block)
CC(C)C(=O)Nc1nc(-c2ccccc2)ns1	Shiga inhibitor 96, CHX counter 48
C=C(C)CN=c1scc(C)n1/N=C/c1ccco1	SARS PLpro yeast inconclusive, Pf growth 96h inconclusive
CC(=O)N/C(=C\c1ccccc1)C(=O)OCC(=O)NC1CCS(=O)(=O)C1 (centres undefined)	none (no result: Shiga inhibitor, CHX counter)
Cc1nc(NC(=O)c2ccccc2)sc1C	CHX counter 27 (no result: Shiga inhibitor)
O=C(CS(=O)(=O)c1c[nH]c2ccccc12)NC1CCCCC1	none
Cc1cc(C)c2c(N)c(C(=O)Nc3ccc(C)c(C)c3)sc2n1	Shiga inhibitor 123.7, CHX counter 32.9
COc1ccc(NC(=O)N2CCC(n3cnc4ccccc43)CC2)cc1	Pf growth 48h inconclusive
Cc1cccc(N2CCN(C(=O)c3ccc(NS(=O)(=O)c4ccc5[nH]c(=O)[nH]c5c4)cc3)CC2)c1C	Pf growth 48h inconclusive, Pf growth 96h 8.3µM
C=CCN(CC=C)C(=O)c1cccc(OC2CCN(S(=O)(=O)N(C)C)CC2)c1	Pf growth 96h inconclusive
CCCCC(C(=O)NC1CCCC1)N(Cc1ccco1)C(=O)Cn1nnc(-c2ccc(F)cc2)n1 (centres undefined)	Pf growth 96h 12µM (no result: Pf growth 48h)
CCC(=O)Nc1c2c(nc3c1CCC3)CCCC2	Pf growth 96h 2.1µM
Cc1cccc2nc(CSc3ccc(Cl)cc3)cn12	Shiga inhibitor 91, CHX counter 49, Pf growth 96h inconclusive
O=S(O)CO	none (no result: SARS PLpro yeast, Pf growth 48h, Pf growth 96h, AMA1 RON2 block)
COc1cccc(-n2nc(-c3ccnn3-c3cccc(Cl)c3)c(=O)n(C)c2=O)c1	Pf growth 48h inconclusive, Pf growth 96h inconclusive
CCOC(=O)Nc1ccc2c(COC(=O)C(NS(=O)(=O)c3ccc(Cl)cc3)C(C)O)cc(=O)oc2c1 (centres undefined)	none (no result: Pf growth 48h, Shiga inhibitor, CHX counter, Pf growth 96h)
CCn1nnnc1SCC(=O)c1ccc(NC(C)=O)cc1	none (no result: Pf growth 96h)
C/C(=N/NC(=O)COc1ccc(C(C)(C)C)cc1)c1ccc(N2CCOCC2)cc1	none (no result: SARS PLpro yeast, Pf growth 48h, Shiga inhibitor, CHX counter, Pf growth 96h)
Cc1ccc(C(=O)O)cc1NC(=S)NC(=O)c1ccc(-c2ccc(Cl)cc2)o1	none
CN(Cc1ccco1)S(=O)(=O)c1nnc(NC(=O)c2cccc(Cl)c2)s1	Shiga inhibitor 64, CHX counter 36
Cc1cc(C)c2c(CN(C)Cc3ccccc3)cc(=O)oc2c1	none (no result: SARS PLpro yeast, Pf growth 48h, Shiga inhibitor, CHX counter, Pf growth 96h)
NC(=O)c1nsc(C(=O)N(CC(=O)NCc2ccccc2)c2ccc(F)cc2)c1N	Pf growth 96h inconclusive
COc1ccc(/C=N/NC(=O)CCc2ccccc2)cc1O	Pf growth 96h inconclusive
COCCN(C(=O)Cc1cccs1)C(C(=O)NCc1ccc(OC)cc1)c1ccc(C)cc1 (centres undefined)	Pf growth 48h 8.28µM, Pf growth 96h 5.86µM
CCCCc1ccc(Nc2nc(CCC)cc(=O)[nH]2)cc1	Pf growth 48h 10µM (no result: Pf growth 96h)
Cc1ccc(C(=O)N/N=C2\SCC(=O)N2c2cc(C)ccc2C)cc1	none
COc1cccc(CNC(=O)C(c2ccc(Cl)cc2)C(C)C)c1 (centres undefined)	Pf growth 48h 9.28µM, Pf growth 96h 6.57µM
COc1ccc(CCNC(=O)c2ccc(N(C)S(=O)(=O)c3ccccc3)cc2)cc1	Pf growth 48h 2.1µM, Pf growth 96h inconclusive
O=C(N/N=C/c1c(O)n(Cc2ccccc2)c(=O)c2ccccc12)c1cccnc1	SARS PLpro yeast inconclusive, Pf growth 48h inconclusive, Pf growth 96h 14.7µM
O=C(CN1CCN(C/C=C/c2ccccc2)CC1)NCc1ccccc1	none
CCOC(=O)CC(=O)CSc1nc2c(cc1C#N)CCC2	none

High-throughput results deposited in PubChem BioAssay by National Center for Advancing Translational Sciences (NCATS).
